# Values joined by “and” are separate entries in the source; they are usually repeats but may differ in a detail not shown here. Equal entries are not always repeated. Structures can show the parent of a compound that is named as a salt. Screen size: about 5,800 compounds; about 620 (11%) showed activity.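 The calls were made as follows: active = score above a cut-off or among the top three wells of a plate; in these data no inactive exceeds 0.85.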 For the sample, actives were picked, then their nearest neighbours and some compounds at random.
# Tested on: primary human hepatic stellate cells (donor 1)
# Assay: scaled lipid accumulation score (0 = DMSO-like, 1 = nortriptyline-like); higher = stronger HSC inactivation (lipid re-accumulation), active = hit call of the paper
# Conditions: 48 h
# [1] = library stock concentration: 10 mM
# [2] = library stock concentration: 1 mM
# [3] = library stock concentration: 3.33 mM
smiles,measurement,setting,value
"CC(N)Cc1cccc(C(F)(F)F)c1 (single isomer, unassigned; (+)) [(+)-Norfenfluramine hydrochloride]",scaled lipid accumulation score,[1],0.072 (inactive)
CC(=O)[O][Hg][c]1ccccc1 [Phenylmercuric acetate],scaled lipid accumulation score,library stock concentration: 5.9 mM,0.512 (inactive)
same,scaled lipid accumulation score,[1],0.358 (inactive)
O=[N+]([O-])OCC(CO[N+](=O)[O-])O[N+](=O)[O-] [Nitroglycerin],scaled lipid accumulation score,library stock concentration: 8.8 mM,0.395 (inactive)
CCCCC/C=C\C/C=C\C/C=C\C/C=C\CCCC(=O)NCCc1ccc(O)c(O)c1 [N-Arachidonoyl Dopamine],scaled lipid accumulation score,[2],≤ 0 (inactive)
CCCCC/C=C\C/C=C\C/C=C\C/C=C\CCCC(=O)N[C@H](C)COP(=O)(O)O [R-1 Methanandamide Phosphate],scaled lipid accumulation score,[2],≤ 0 (inactive)
Cc1[nH]c2ccc(Cl)cc2c1C1=CCNCC1.Cl,scaled lipid accumulation score,[1],1.1 (active)
C#CCOC(=O)C1=CCCN(C)C1 [Arecaidine propargyl ester hydrobromide],scaled lipid accumulation score,[1],≤ 0 (inactive)
C#CCOC(=O)C1=CCCN(C)C1 [Arecaidine propargyl ester tosylate],scaled lipid accumulation score,[1],≤ 0 (inactive)
C[C@]12CCC(=O)C=C1CC[C@@H]1[C@@H]2CC[C@@]2(C)[C@H]1CC[C@]2(C)O [Methyltestosterone],scaled lipid accumulation score,[1],0.073 (inactive)
COc1ccc2c(c1)[nH]c1c(C)nccc12.Cl [Harmine hydrochloride],scaled lipid accumulation score,,0.89 (active)
Cc1nccc2c1[nH]c1ccccc12 [Harmane hydrochloride],scaled lipid accumulation score,,0.089 (inactive)
COc1ccc2c(c1)[nH]c1c(C)nccc12 [Harmine] [listing 1 of 2 here],scaled lipid accumulation score,[2],0.141 (inactive)
same,scaled lipid accumulation score,[1],0.762 (inactive)
COc1ccc2c(c1)[nH]c1c(C)nccc12 [Harmine] [listing 2 of 2 here],scaled lipid accumulation score,library stock concentration: 9.4 mM,0.851 (active)
Cc1nccc2c1[nH]c1cc(O)ccc12 [Harmol hydrochloride],scaled lipid accumulation score,[1],≤ 0 (inactive)
Cc1nccc2c1[nH]c1ccccc12 [Harmane],scaled lipid accumulation score,[1],0.671 (inactive)
COc1ccc2[nH]c3c(c2c1)CCN=C3C [Methoxy-6-harmalan],scaled lipid accumulation score,,0.039 (inactive)
Cc1onc(O)c1C[C@H](N)C(=O)O,scaled lipid accumulation score,[1],≤ 0 (inactive)
CCCCC/C=C\C/C=C\C/C=C\C/C=C\CCCC(=O)Nc1ccc([N+](=O)[O-])cc1 [Arachidonoyl p-Nitroaniline],scaled lipid accumulation score,[2],≤ 0 (inactive)
c1cc2ccc(N3CCNCC3)cc2cn1 [7-piperazin-1-yl-Isoquinoline (hydrochloride)],scaled lipid accumulation score,[2],≤ 0 (inactive)
CCN1CCN(C(=O)Cc2ccc(Nc3ncc(F)c(Nc4ccc(C(=O)Nc5ccccc5Cl)cc4)n3)cc2)CC1 [Aurora A Inhibitor I] [listing 1 of 2 here],scaled lipid accumulation score,[3],0.402 (inactive)
CCN1CCN(C(=O)Cc2ccc(Nc3ncc(F)c(Nc4ccc(C(=O)Nc5ccccc5Cl)cc4)n3)cc2)CC1 [Aurora A Inhibitor I] [listing 2 of 2 here],scaled lipid accumulation score,[1],1.24 (active)
CCN1CCN(C(=O)Cc2ccc(Nc3ncc(F)c(Nc4ccc(C(=O)Nc5ccccc5Cl)cc4)n3)cc2)CC1,scaled lipid accumulation score,library stock concentration: 80 uM,≤ 0 (inactive)
same,scaled lipid accumulation score,library stock concentration: 400 uM,≤ 0 (inactive)
same,scaled lipid accumulation score,library stock concentration: 2 mM,0.676 (inactive)
same,scaled lipid accumulation score,[1],0.801 (inactive)
"NC(Cn1oc(=O)[nH]c1=O)C(=O)O (single isomer, unassigned; (+)) [(+)-Quisqualic acid]",scaled lipid accumulation score,[1],≤ 0 (inactive)
CC[C@@H](CO)NC(=O)[C@@H]1C=C2c3cccc4c3c(cn4C)C[C@H]2N(C)C1 [Methysergide],scaled lipid accumulation score,library stock concentration: 5.7 mM,≤ 0 (inactive)
CN1C[C@H](CNC(=O)OCc2ccccc2)C[C@@H]2c3cccc4c3c(cn4C)C[C@H]21 [Metergoline] [listing 1 of 3 here],scaled lipid accumulation score,[1],0.653 (inactive)
CC[C@@H](CO)NC(=O)[C@@H]1C=C2c3cccc4c3c(cn4C)C[C@H]2N(C)C1 [Methysergide maleate],scaled lipid accumulation score,[1],0.458 (inactive) and 0.048 (inactive)
CN1C[C@H](CNC(=O)OCc2ccccc2)C[C@@H]2c3cccc4c3c(cn4C)C[C@H]21 [Metergoline] [listing 2 of 3 here],scaled lipid accumulation score,,1.06 (active)
CN1CC(CNC(=O)OCc2ccccc2)C[C@H]2c3cccc4c3c(cn4C)CC21 (some centres undefined) [Metergoline],scaled lipid accumulation score,[1],1.05 (active)
CN1C[C@H](CNC(=O)OCc2ccccc2)C[C@@H]2c3cccc4c3c(cn4C)C[C@H]21 [Metergoline] [listing 3 of 3 here],scaled lipid accumulation score,[1],0.893 (active)
CO[C@]12C[C@@H](COC(=O)c3cncc(Br)c3)CN(C)[C@@H]1Cc1cn(C)c3cccc2c13 [Nicergoline],scaled lipid accumulation score,,≤ 0 (inactive)
same,scaled lipid accumulation score,[1],0.682 (inactive) and 0.399 (inactive)
CCOC(=O)CN1C(=O)CC(C[C@@H](O)C2C[C@@H](C)C[C@H](C)C2=O)CC1=O (some centres undefined) [Cycloheximide-N-ethylethanoate],scaled lipid accumulation score,library stock concentration: 13.6 mM,≤ -0.021 (inactive)
Cc1cc([C@@H]2CCCN2C)on1 [ABT-418 hydrochloride],scaled lipid accumulation score,[1],≤ 0 (inactive)
CCOc1ccccc1-n1c(C(C)N2CCN(C(=O)COc3ccc(Cl)cc3)CC2)nc2ccccc2c1=O (centres undefined) [Erastin],scaled lipid accumulation score,[3],≤ -0.009 (inactive)
same,scaled lipid accumulation score,[1],0.473 (inactive)
"C[N+]1(C)CCc2cc3c(cc2C1C1OC(=O)c2c1ccc1c2OCO1)OCO3 (single isomer, unassigned; (-)) [(-)-Bicuculline methobromide]",scaled lipid accumulation score,[1],≤ 0 (inactive)
O=C(O)/C=C/CO [trans-4-Hydroxycrotonic acid],scaled lipid accumulation score,[1],0.003 (inactive)
CCCCCCCC/C=C\CCCCCCCC(=O)Nc1ccccc1 [Oleyl Anilide],scaled lipid accumulation score,[2],0.024 (inactive)
CS(=O)(=O)Nc1ccc(Cc2noc(-c3ccc4[nH]cc(CCN)c4c3)n2)cc1,scaled lipid accumulation score,[1],≤ 0 (inactive)
COc1ccc(C(=O)c2c(C)n(CCN3CCOCC3)c3ccccc23)cc1 [Pravadoline],scaled lipid accumulation score,library stock concentration: 5.3 mM,≤ -0.006 (inactive)
COc1ccc(CCN2CCC(Nc3nc4ccccc4n3Cc3ccc(F)cc3)CC2)cc1 [Astemizole] [listing 1 of 3 here],scaled lipid accumulation score,[1],0.907 (active)
COc1ccc(CCN2CCC(Nc3nc4ccccc4n3Cc3ccc(F)cc3)CC2)cc1 [Astemizole] [listing 2 of 3 here],scaled lipid accumulation score,library stock concentration: 4.4 mM,0.824 (inactive) and 0.409 (inactive)
same,scaled lipid accumulation score,[1],0.475 (inactive)
COc1ccc(CCN2CCC(Nc3nc4ccccc4n3Cc3ccc(F)cc3)CC2)cc1 [Astemizole] [listing 3 of 3 here],scaled lipid accumulation score,,1 (active)

# From the supplement of paper PMC9135407
